Test results as given in the supplement of paper PMC11417369.
± gives the standard deviation of the averaged measurements. In all, about 25,000 sequences were measured (“ln(normalized median fluorescence intensity)”: median about 10, highest 2% from about 12 on). The sample holds the highest values, similar sequences and a random draw of the others, so the mix is not that of the screen.

What follows are sequences tested on PfAP2-G AP2 domain (GST-tagged) (assay: gcPBM binding intensity (ln(normalized median fluorescence intensity)); higher = stronger DNA binding).
In short: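 Each value is the highest Masliner-normalised natural-log median intensity across replicate spots of either orientation of a probe. The probes were primer-extended double-stranded 36-bp intergenic genomic sequences on an Agilent 4 × 180k array, alongside negative controls, exposed for 1 h to GST-tagged P. falciparum DNA-binding domains expressed in E. coli. Bound protein was picked up with Alexa488 anti-GST antibody and scanned at 488 nm.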

Sequence	gcPBM binding intensity (ln)
AATTTGAAATAAAGTAGTACAGTATATAAAAATATA [XGTACX_site128]	11.8 ± 1.1
CGTTATATATTTTATAGTACTTTTTGTAAATTTTTT [XGTACX_site7682]	11.1 ± 0.67
TATAATATAAAAATGAGTACATAGATAATAATATTT [XGTACX_site2376]	11.3 ± 0.74
TAAAACATATATACAAGTACACAAAGGATATATATA [XGTACX_site3710]	11.4 ± 0.95
TTAAGAAACAAAGAAAGTACACAACATAATATAGAA [XGTACX_site477]	11.4 ± 0.69
TACTACACACATTCATGTACTTGATAAATTAATGAT [XGTACX_site6444]	10.9 ± 0.47
AGACATTAATGAAGGTGTACATATATTTGACAGAAT [XGTACX_site655]	11.6 ± 1
TTATTTCTACCTTTTTGTACACATTATTATGAAACC [XGTACX_site5325]	11.3 ± 0.81
ATTAAATACATTAACACACACACAAATAAATACATA [CACACA_site5583]	10.2 ± 0.25
TATATATATATAATGTGTACATACTAAATAGAGGAC [XGTACX_site4153]	11.7 ± 1.1
AAAAAAAAATTAAAAACACACATATATATATATATA [CACACA_site1580]	9.9 ± 0.67
ATTTAAGGGGTGTATGCACACGACTATTCCGTATGA [CACACA_site4738]	10.23 ± 0.092
AATAATAGAAAAAGGTGTACTTATAAACATATACAC [XGTACX_site6921]	11.5 ± 0.83
TTTCTTTTTGTTCGTGTACACACATGAAATTTATAA [CACACA_site8466]	11.6 ± 0.86
AAAAAAAAAAAAAAAACACACATATATGTATATATA [CACACA_site3276]	10 ± 0.27
TTATTAAATTTTTTTTGTACTTATATATATATATAT [XGTACX_site2443]	11.2 ± 0.79
TTAAGATGCATAAATACATGCAAAGTAAATAATTCT [TGCATGCA_site517]	9.88 ± 0.014
CCATATGATATATATTGTACATTATATATTATTTCT [XGTACX_site1697]	10.7 ± 0.45
ACATAAGAACATATTTGTACGTATATAAATTAAATA [XGTACX_site6127]	11.4 ± 0.79
GAATACACCACGCACACACACTTGAGAAAAAATAAA [CACACA_site7747]	10.6 ± 0.56
ATATATATATATATATGTACATATACACATGTGTGC [XGTACX_site168]	11.2 ± 0.55
ATACATACATATATATGTACTTATATTTTACACATT [XGTACX_site1688]	11.2 ± 0.75
ACAAAAAAAAAAAAAATACACACACATAAAAAAAAA [TGCATGCA_negctrl_site333]	10.1 ± 0.13
TAATTTATAAAAAATTGTACATTAAACATATATATA [XGTACX_site5164]	10.8 ± 0.56

Sequence	gcPBM binding intensity (ln)
TTATTTTTTTTGTGTTGTACAATTTATTACTACTAA [XGTACX_site346]	11.3 ± 0.82
TAAAATATATTTTTCTGTACACAAAAATATATTAAA [XGTACX_site2813]	11.5 ± 0.96
GGAAGATGAAAAATAAAGCATGTGCTGTACAAACGA [CACACA_negctrl_site1625]	10.8 ± 0.37
AATGAATATTAAAGGAGTACACATAATAAGTAAGAA [XGTACX_site7354]	11.7 ± 0.99
AAAAATGTATGTATGGTGCAGTATTCATATCATTTT [GTGCAC_site9458]	10.03 ± 0.021
ACACAAAAATAAAAATGTACAAATTAAAAAAAATGA [XGTACX_site2083]	10.8 ± 0.42
AATGCTATCTTCTTATTTTTCATACACAACATGAAC [CACACA_negctrl_site1809]	10.2 ± 0.11
AAAAATATTAAAAGGCGTACAATACCTGTATGCAAC [XGTACX_site6069]	11.6 ± 1
TAGTATTGTAAAAAAAAAAAAGAAAAAAAAAAAAAA [CACACA_negctrl_site977]	9.68 ± 0.15
ATATATACATATGGGTGTACATATGCACATATATAT [XGTACX_site8437]	11.3 ± 0.71
ATATACACACAAAAACGTACACATATATATATGTAT [XGTACX_site2673]	11.7 ± 0.86
TTTTTTTTTTTTGAGTGTACTAAAATATTACCTTTT [XGTACX_site646]	11.2 ± 0.99
ATTTATTTCAATAAACTTCTTTTCTTTAACAATTAC [CACACA_negctrl_site1222]	9.845 ± 0.035
GTTAATATTTTTGGGGGTACTTAAAAAAAAAAAAAA [XGTACX_site1477]	11.7 ± 0.91
CGAAACCATATGTACACACACATATATAAATATGTA [CACACA_site7082]	11.3 ± 0.88
TATTAAGTATTTTACGTACACACTTATAAATGTACA [CACACA_site3885]	11.7 ± 0.82
ATATATATATATATATGTACTTATTTATTTTATATA [XGTACX_site8810]	11.5 ± 1.1
GATTTTAATGGGTGTACACATTTATTTATATAAAGT [CACACA_site5317]	11.7 ± 0.93
AATATGGTTATATATATATATATATATATATATATT [GTGCAC_negctrl_site566]	9.67 ± 0.071
CTATTTTTTGTATAAACATGCATATAGTAGATATGG [TGCATGCA_site670]	10.1 ± 0.23
TTTACATTTTAGGAAGTGCATATAATAAATACTATC	10.1 ± 0.2
ATAATAAGAAAAAAAAAAAAAAAAAAAAAAAAAAAA [TGCATGCA_negctrl_site377]	9.59 ± 0.58
GCGTAATCTATTTGCACACTTATTTGTTCTTAAAAA [CACACA_site672]	10.2 ± 0.14
CGCATGTATTTTGTGTGTACTAATTATAATCAACTT [XGTACX_site4709]	11.4 ± 0.83

Sequence	gcPBM binding intensity (ln)
AAGTATAAATTAAAATGTACTTATAAAAAAAAAGAA [XGTACX_site7028]	11.2 ± 0.72
TTATTGTACTTGCTCGCATGCAATAAAAATATATTA [TGCATGCA_site580]	11.2 ± 1.1
ACAAAAATGAGATGGTGTACGCACAAATAAATAATA [XGTACX_site5221]	11.7 ± 0.79
TTATATTTTTTTGAGTGTACTTTTTGTGTAAAATTC [XGTACX_site2155]	11.5 ± 0.84
AAGATACACTTAATCGCACACGAAATTATATATTTA [CACACA_site3063]	10.1 ± 0.24
TGTAAGTATTCTTGAGGTACACATATAAATATAGTA [XGTACX_site3207]	11.4 ± 0.79
TAATGCATTTTCGCATGTACATATTTCTCTTTATAT [XGTACX_site8915]	11.1 ± 0.71
TTTTAAATTTAGTGTAGTACACTTTTTTCAAATATA [XGTACX_site4659]	11.7 ± 1.2
CCATGTCAAACATTTGCACACAAAAAAATAAAAATT [CACACA_site4546]	10.2 ± 0.31
ATATTTATTTATTTATGTACGCACACAGTTGATATT [XGTACX_site5808]	11.7 ± 1
AACATACAGAAACACACACACACACCCACACCCACA [CACACA_site493]	10.4 ± 0.31
GAAATGTGTAGACACGCACACACAAAAAAATATATA [CACACA_site2912]	10.2 ± 0.34
AATAGCCCATATGGAATACACACTGAAAATAAAAAA [CACACA_site3373]	10.3 ± 0.26
TTAAAATTAAAAATAGGTACACATATGAACAAGGAC [XGTACX_site1180]	11.5 ± 0.78
TTTTCTCTAAAAAGGTGTACAACTAATAATGCACTG [XGTACX_site6074]	11.7 ± 0.83
AACACATAAAAAAGGTGTACCATAAAATATACATAC [XGTACX_site4478]	11.4 ± 0.76
AAAAAATACTTATAAAGTACTAATATATATAAGCAG [XGTACX_site743]	10.9 ± 0.48
TATATATATATATATGCATGTACATATATTTGTTAT [TGCATGCA_site379]	11.1 ± 0.42
TATATATATACATATTGTACATATTACATGCTATTA [XGTACX_site1184]	10.9 ± 0.64
ATAAATTTTTAAACAGCACACATAAATATAATATAT [CACACA_site8691]	10.06 ± 0.064
TTAAAAATGTTGGAAAGTACATATTTTTTAAAAGTA [XGTACX_site802]	11.1 ± 0.61
AATTTCATTTTTAGAAGTACATTTATATTAAAAATC [XGTACX_site2888]	11.2 ± 0.95
TATTATCTGTAGTGTACACATATTATATAGTACTTT [CACACA_site4582]	11.8 ± 1
AAATAAAAGTTCACCTGTACACACATATATATATGT [XGTACX_site3513]	11.5 ± 0.66

Sequence	gcPBM binding intensity (ln)
ATATAATTTAATTTCTGTACATAAGAGAAAAAACAA [XGTACX_site4865]	11.1 ± 0.64
TGTATGATTATGTTGTGTACGTAAAATATGAAAAAT [XGTACX_site1720]	11.5 ± 0.89
TATTATGTCTAAAATAACATATTAATATATTATTTC [CACACA_negctrl_site285]	9.77 ± 0.11
CCAACATTTTTTAGAAGTACATTTTTATATTTATTA [XGTACX_site5179]	11.3 ± 0.83
ACATCTAGGCTTATTTTATGATACATGTGAATATAT [TGCATGCA_negctrl_site325]	9.79 ± 0.099
TCTTATTATAAAAGGAGTACATCAATTAGATGTTCC [XGTACX_site8465]	11.6 ± 1
ATGAACATGTGACAATGTACATTTATATCTTAAGAA [XGTACX_site4960]	10.8 ± 0.43
AATATTTTGATGTGTACACATTAATACAGTTTTACA [CACACA_site5711]	11.7 ± 0.91
TTATAATTGTAAGGTAGTACATATAAATCAAATAAT [XGTACX_site7190]	11.5 ± 0.94
AATTAATAAGAAAGGTGTACAGAAAAAAAAAAATAT [XGTACX_site2106]	11.5 ± 0.8
AAAATTCATCCAACAAGTACATAAATATAATATTAT [XGTACX_site4596]	11.3 ± 0.79
TATTTTGAAAATAAAAGTACAAATTTTATATTTAAA [XGTACX_site3238]	11.1 ± 0.83
ATAAGAAAAAGACACACACACAAAAAAAAAAAAAAA [CACACA_site2828]	9.95 ± 0.49
TATATATGTATCAAGTGTACAGTTTTAAAAAAAAAA [XGTACX_site6011]	11.4 ± 0.87
ATGTGATATAAGTACACACACATATGTATTTATAAC [CACACA_site6942]	11.5 ± 0.8
TAATTCTTTATTTTTCGTACGTAAAACAAAAAATAT [XGTACX_site862]	11.1 ± 0.79
GTTAAGAATATATAATGTACTTATTTTAATATAGTA [XGTACX_site6088]	11.1 ± 0.84
ACCATTTGTACTTACGCACACATAAAATATATATAT [CACACA_site1545]	11.5 ± 1
TTATTTTATAATAAAAGTACACAAAAAAAAAAAAAA [XGTACX_site7668]	11.4 ± 1.1
TTTGTTAATATAAAAACACACAAAAATAACATAAAA [CACACA_site2619]	10.2 ± 0.22
ATAACATAACATAATACACACATATAAAAAAGAAAT [CACACA_site3028]	10.1 ± 0.18
CTTTATAATATTTGTTGTACACAAATATAACATATT [XGTACX_site709]	11.6 ± 1.1
